Test [1] deals with ATPase family AAA domain-containing protein 5 (Homo sapiens) (UniProt Q96QE3). Nature of the test: Validation screen for small molecules that inhibit ELG1-dependent DNA repair in human embryonic kidney (HEK293T) cells expressing luciferase-tagged ELG1 (AID 493107).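 Note: cells co-treated with the DNA-damaging agent 5-fluorouridine alongside compound; series mostly up to about 46 µM; % is set by controls: 0 for no effect and ±100 for the full control effect; inhibitors lower the ELG1-luciferase luminescence signal; nearly all actives have a fitted effect of over 70% in size.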 In a few lines:
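Quantitative HTS in HEK293T cells carrying luciferase-tagged ELG1, stimulated with 5-fluorouridine alongside compound for 16 hr. Loss of luciferase signal marks inhibition of ELG1 response.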

The target of test [2] is Thyrotropin-releasing hormone receptor (Homo sapiens) (UniProt P34981). In words: qHTS for Small Molecule Agonists and Allosteric Enhancers of Human TRH Receptor: Validation Screen for Agonists (AID 493127;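 active = calcium activation more than 3 SD above the typical response in the agonist read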;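 note: intracellular calcium rise by fluo-8 fluorescence before TRH EC20 addition; 0% is about no effect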). The conditions noted are these: TRH receptor agonist cell assay; at 2 µM; stronger effect = higher value. In a few lines: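 Gq-coupled calcium mobilization in TRHR cells after compound addition, monitored kinetically with fluo-8 dye on an FDSS reader.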
Thyrotropin-releasing hormone receptor (Homo sapiens), sequence (P34981 whole entry, looked up): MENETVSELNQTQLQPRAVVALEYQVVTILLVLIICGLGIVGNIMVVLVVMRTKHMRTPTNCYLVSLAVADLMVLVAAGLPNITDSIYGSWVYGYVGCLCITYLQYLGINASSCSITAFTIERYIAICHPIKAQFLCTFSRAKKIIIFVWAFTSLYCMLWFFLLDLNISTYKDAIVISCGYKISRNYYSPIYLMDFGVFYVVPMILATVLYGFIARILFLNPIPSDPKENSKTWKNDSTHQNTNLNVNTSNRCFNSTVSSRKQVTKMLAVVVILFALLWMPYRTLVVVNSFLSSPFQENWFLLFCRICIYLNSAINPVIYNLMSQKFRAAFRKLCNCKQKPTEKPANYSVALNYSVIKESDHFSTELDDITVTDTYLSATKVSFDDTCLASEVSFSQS
On the technique in general: In qHTS, concentration-response curves come from the screen itself.

Test [3] in a line: Nrf2 qHTS screen for inhibitors: Validation (AID 493153; active = well fitted inhibition curve with a large enough effect in the main read-out, with a control signal flat, not every such curve was filed as active). The conditions noted are these: Potency: luciferase luminescence; viability change: measured here: cytotoxicity max response. The gist of the method:
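Dose-response validation uses reporter A549 cells with firefly luciferase under an antioxidant response element. Compounds stay on cells 18-24 h at 37°C, and luminescence indicates Nrf2-driven transcription.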

The nature of test [4]: qHTS for Inhibitors of Cell Surface uPA Generation: Validation Assay (AID 493164).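 Note: RAW 264.7 macrophage cells exposed to compound for 18 h; 0% is about no effect.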 In a few lines:
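RAW 264.7, 4000 cells/well, o/n plating; cpd 7-pt 1:5 dilution 2.45 nM–38.3 uM final; 18 h, 37 C/5% CO2; ATP-Lite, 5 s luminescence exposure.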

The target of test [5] is Galactokinase (Homo sapiens) (UniProt P51570). Nature of the test: qHTS Validation Assay for Inhibitors of Human Galactokinase (GALK) (AID 493189). Note: 0% is about no effect. The gist of the method: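 GALK (5 nM) with 35 uM ATP and 100 uM galactose in HEPES pH8.0, MgCl2, NaCl, DTT, BSA; 1 h at room temperature. Residual ATP read by Kinase-Glo Plus luminescence after 10 min.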
Galactokinase (Homo sapiens), sequence (P51570 whole entry, looked up): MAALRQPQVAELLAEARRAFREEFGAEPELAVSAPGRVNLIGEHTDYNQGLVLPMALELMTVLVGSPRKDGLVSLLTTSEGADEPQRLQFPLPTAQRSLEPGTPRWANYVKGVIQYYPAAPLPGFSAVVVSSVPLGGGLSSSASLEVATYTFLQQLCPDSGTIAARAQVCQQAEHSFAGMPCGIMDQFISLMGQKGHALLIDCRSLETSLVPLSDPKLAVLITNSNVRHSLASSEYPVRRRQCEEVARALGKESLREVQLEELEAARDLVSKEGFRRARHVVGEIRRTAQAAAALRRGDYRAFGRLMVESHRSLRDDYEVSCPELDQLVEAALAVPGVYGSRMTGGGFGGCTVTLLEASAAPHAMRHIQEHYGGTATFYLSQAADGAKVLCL
Test [6] can be described thus: Validation screen for small molecules that induce DNA re-replication in SW480 colon adenocarcinoma cells (AID 504364). Note: 0% is about no effect. The gist of the method: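 Cells are treated 48 hr with test compound, stained 40 min with Hoechst at 37 C, and scanned for nuclear fluorescence; compounds inducing re-replication increase nuclei with elevated intensity.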
For test [7], the target named is Peptidyl-prolyl cis-trans isomerase NIMA-interacting 1 (Homo sapiens) (UniProt Q13526). Nature of the test: qHTS Validation Assay to Find Inhibitors of Pin1 (AID 504536; active = well fitted inhibition curve with a large enough effect in the polarisation, with a control signal flat, not every such curve was filed as active; the % refers to the polarisation;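 note: 0% = full Pin1 enzyme wells and -100% = no-enzyme wells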). The gist of the method: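 Fluorescence polarization competition: compounds (titration) displace HiFluor-488-labeled Pin1-1b peptide from Pin1 (0.3 uM final) in pH 7.5 HEPES buffer with DTT, 10 min at room temperature; %Activity normalized to no-enzyme wells, curves fitted.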
Peptidyl-prolyl cis-trans isomerase NIMA-interacting 1 (Homo sapiens), sequence (Q13526 whole entry, looked up): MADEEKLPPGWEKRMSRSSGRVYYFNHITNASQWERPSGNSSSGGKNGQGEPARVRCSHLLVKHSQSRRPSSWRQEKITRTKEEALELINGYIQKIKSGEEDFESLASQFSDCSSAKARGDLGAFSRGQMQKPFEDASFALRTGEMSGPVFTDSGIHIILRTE

The target of test [8] is phosphoglycerate mutase (Leishmania major) (UniProt Q4Q090). In words: qHTS Validation Assay to Find Inhibitors of Phosphoglycerate Mutase (AID 504548).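 Note: end-point luminescence from Kinase-GloPlus after the PGAM reaction; series mostly up to about 58 µM; % is set by controls: 0 for no effect and ±100 for the full control effect.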 The gist of the method: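 Inhibition of L. major PGAM was assessed by Kinase-GloPlus luminescence following a 45-minute room-temperature reaction with enzyme at 1.25nM final.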
phosphoglycerate mutase (Leishmania major), sequence (Q4Q090 1-553): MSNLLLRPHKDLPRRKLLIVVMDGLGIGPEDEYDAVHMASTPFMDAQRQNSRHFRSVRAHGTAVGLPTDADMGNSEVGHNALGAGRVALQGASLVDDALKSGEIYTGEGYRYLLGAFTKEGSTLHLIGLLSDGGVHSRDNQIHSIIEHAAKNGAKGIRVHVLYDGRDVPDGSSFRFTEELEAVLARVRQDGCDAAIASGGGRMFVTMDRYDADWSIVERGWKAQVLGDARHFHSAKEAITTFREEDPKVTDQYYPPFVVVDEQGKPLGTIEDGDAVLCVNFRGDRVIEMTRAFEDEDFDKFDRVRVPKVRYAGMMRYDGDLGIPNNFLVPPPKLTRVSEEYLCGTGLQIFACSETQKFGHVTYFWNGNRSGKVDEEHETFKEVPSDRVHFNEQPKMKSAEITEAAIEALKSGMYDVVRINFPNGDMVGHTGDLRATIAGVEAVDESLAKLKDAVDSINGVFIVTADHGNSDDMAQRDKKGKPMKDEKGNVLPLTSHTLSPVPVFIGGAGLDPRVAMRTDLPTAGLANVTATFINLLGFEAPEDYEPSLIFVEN
Test [9] has as its target Ubiquitin carboxyl-terminal hydrolase 1 (Homo sapiens) (UniProt O94782). Nature of the test: Inhibitors of USP1/UAF1: Pilot qHTS (AID 504865).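 Note: rhodamine fluorescence freed from ubiquitin-rhodamine substrate followed over time; top concentration of the series differs between compounds; % is set by controls: 0 for no effect and ±100 for the full control effect; nearly all actives have a fitted effect of over 35% in size.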 The gist of the method: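 USP1/UAF1 complex (1nM) preincubated with compound 15 min at room temperature, then Ub-Rho substrate (150nM final) added. Fluorescence read kinetically at 480/540 nm, 6 reads every 60 seconds. Buffer: 50mM HEPES pH 7.8, 0.5mM EDTA, 0.1 mg/ml BSA, 1mM TCEP, 0.01% Tween-20.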

The target of test [10] is Phosphoglycerate kinase, glycosomal (Trypanosoma brucei brucei) (UniProt P07378). Nature of the test: qHTS Validation Assay to Find Inhibitors of Phosphoglycerate Kinase (AID 504547).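 Note: control wells lack PGK and mark full inhibition.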 The gist of the method:
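PGK activity was coupled to GAPDH (100nM final), which generates the unstable substrate 1,3-bisphosphoglycerate in-well. Reactions ran 60 minutes at room temperature in 100mM TEA pH 7.6, 5mM MgCl2, 0.01% Tween-20, then Kinase-Glo Plus luminescence was read.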

“And” between values parts separate entries of the source, which are not always exact repeats. Equal values may be shown once. Records with an inconclusive call do not appear. The source made the active and inactive calls. Unless noted, calls come from the whole dose curve; as a rule, active = well fitted curve in the direction sought with a large enough effect; inconclusive = small, poorly fitted or top-dose-only effect, or another doubt; inactive = no such curve, though single readings can be large; an effect the other way counts as inactive or inconclusive.

Ubiquitin carboxyl-terminal hydrolase 1 (Homo sapiens), sequence (O94782 whole entry, looked up): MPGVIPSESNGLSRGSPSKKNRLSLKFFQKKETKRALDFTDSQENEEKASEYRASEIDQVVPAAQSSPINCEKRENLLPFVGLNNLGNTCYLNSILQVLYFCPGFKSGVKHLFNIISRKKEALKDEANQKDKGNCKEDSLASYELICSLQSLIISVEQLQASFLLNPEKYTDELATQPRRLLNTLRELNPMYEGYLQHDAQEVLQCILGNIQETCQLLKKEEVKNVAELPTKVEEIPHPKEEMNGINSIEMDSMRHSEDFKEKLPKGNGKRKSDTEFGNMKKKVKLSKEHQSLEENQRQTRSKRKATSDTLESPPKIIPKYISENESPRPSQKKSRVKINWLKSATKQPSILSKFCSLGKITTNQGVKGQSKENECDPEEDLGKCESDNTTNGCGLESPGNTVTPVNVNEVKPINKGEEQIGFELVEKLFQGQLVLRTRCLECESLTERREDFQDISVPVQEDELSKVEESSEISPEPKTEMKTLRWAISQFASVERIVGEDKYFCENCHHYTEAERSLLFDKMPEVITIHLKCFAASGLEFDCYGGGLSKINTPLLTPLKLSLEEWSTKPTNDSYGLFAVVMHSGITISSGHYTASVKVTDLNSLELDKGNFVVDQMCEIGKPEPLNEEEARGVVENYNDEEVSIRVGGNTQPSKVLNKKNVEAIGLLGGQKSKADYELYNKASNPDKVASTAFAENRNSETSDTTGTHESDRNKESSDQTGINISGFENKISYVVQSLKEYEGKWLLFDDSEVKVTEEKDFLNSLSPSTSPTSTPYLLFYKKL
ATPase family AAA domain-containing protein 5 (Homo sapiens), sequence (Q96QE3 whole entry, looked up, the tested form may be a part): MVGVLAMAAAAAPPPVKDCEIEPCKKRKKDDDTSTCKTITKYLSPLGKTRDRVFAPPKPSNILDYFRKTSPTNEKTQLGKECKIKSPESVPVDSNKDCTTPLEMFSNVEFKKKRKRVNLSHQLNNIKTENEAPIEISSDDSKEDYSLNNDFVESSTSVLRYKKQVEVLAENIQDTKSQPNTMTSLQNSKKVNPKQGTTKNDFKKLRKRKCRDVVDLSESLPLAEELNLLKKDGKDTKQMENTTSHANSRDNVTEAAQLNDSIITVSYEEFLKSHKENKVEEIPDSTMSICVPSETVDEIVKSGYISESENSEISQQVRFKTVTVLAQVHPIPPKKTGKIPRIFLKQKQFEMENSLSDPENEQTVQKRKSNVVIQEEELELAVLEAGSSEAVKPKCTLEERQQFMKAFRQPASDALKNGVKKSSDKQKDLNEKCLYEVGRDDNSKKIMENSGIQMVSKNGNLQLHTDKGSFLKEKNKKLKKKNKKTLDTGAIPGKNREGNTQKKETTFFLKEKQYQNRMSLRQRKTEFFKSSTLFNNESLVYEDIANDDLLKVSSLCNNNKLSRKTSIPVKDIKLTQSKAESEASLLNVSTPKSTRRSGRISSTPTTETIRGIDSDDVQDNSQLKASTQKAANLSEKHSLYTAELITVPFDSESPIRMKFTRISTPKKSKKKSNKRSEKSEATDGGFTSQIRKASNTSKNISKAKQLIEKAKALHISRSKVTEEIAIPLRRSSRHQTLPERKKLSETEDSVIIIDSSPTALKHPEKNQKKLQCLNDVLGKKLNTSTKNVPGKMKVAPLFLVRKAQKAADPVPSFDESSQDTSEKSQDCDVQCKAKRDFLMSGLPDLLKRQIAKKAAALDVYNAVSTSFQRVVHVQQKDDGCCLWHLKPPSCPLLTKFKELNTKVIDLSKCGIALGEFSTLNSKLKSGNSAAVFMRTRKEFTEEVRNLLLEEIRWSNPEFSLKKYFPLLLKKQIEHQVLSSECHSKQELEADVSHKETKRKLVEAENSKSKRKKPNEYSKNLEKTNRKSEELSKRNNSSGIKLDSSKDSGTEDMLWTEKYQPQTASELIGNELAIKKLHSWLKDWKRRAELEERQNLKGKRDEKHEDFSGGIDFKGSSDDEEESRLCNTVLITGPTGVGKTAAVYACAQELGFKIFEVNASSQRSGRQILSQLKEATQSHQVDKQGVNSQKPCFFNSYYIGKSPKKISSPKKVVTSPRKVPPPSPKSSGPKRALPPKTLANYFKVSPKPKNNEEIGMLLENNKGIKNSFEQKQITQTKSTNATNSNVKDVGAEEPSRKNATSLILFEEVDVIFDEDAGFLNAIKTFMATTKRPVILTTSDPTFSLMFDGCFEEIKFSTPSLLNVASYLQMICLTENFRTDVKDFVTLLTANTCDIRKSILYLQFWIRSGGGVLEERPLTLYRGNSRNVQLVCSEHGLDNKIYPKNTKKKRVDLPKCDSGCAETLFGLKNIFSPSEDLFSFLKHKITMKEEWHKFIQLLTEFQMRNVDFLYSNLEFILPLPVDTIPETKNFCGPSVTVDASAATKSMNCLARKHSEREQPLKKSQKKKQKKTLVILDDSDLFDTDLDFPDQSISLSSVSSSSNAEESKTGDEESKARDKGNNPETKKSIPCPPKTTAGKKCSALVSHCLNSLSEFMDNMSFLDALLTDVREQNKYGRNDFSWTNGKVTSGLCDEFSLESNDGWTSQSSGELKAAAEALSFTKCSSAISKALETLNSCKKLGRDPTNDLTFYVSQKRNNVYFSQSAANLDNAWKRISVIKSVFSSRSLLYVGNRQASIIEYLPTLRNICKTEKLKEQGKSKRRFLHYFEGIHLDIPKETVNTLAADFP
Phosphoglycerate kinase, glycosomal (Trypanosoma brucei brucei), sequence (P07378 whole entry, looked up): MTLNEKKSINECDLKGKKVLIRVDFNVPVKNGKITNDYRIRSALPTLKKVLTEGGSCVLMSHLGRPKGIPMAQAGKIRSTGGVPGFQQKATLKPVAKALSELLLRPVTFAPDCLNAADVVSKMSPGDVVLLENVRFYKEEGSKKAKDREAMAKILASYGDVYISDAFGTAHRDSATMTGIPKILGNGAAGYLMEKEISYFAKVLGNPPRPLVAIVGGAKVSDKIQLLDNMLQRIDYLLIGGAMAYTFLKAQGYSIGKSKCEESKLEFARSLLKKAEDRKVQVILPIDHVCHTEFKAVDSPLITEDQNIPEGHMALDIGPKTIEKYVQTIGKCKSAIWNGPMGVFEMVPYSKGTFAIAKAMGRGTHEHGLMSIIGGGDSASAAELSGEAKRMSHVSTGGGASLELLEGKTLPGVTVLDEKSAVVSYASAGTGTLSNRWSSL

On to `Cn1cnc2c1c(=O)[nH]c(=O)n2C`, for which the Potency entry in [1], in test [3], in [5], in test [6], in test [7] and in [9] was “inactive” in each case. Besides, the activation in [2] is 0.562% (inactive). In addition, in test [3], the viability change is -9.08%. The call in [4] and in [8] was inactive.
Consider `Nc1ccn([C@H]2CC[C@@H](CO)O2)c(=O)n1`, for which the Potency entry in test [1], in [3], in test [5], in [6], in test [7] and in [10] was “inactive” throughout. Besides, in test [9], the Potency entry was “inactive”. The activation in test [2] was 0.938% (inactive). In [3], the viability change was -1.24%. Besides, the outcome in test [4] was inactive.
In the case of `CC(C)Cc1ccc(C(C)C(=O)O)cc1` (stereo not given), the Potency entry in [1], in test [3], in [6], in test [7], in test [10] and in test [9] was “inactive” each time. Moreover, in test [2], the activation is 0.375% (inactive). Moreover, in [3], the viability change worked out at 7.62%. The outcome in test [4] and in test [8] was inactive.
With `CC(C)NCC(O)c1ccc(O)c(O)c1` (stereo not given), the Potency entry in [1], in test [5], in test [6], in test [7], in [10] and in [9] was “inactive” throughout. Besides, the activation in test [2] was 0.688% (inactive) and 0.188% (inactive). Further, the call in [4] was inactive.
For the compound `CC(C)C(=O)Nc1ccc([N+](=O)[O-])c(C(F)(F)F)c1`, the Potency result in test [1], in [5], in [6], in [7], in test [10] and in test [9] was “inactive” each time. The activation in test [2] is -0.438% (inactive). Besides, the call in test [4] was inactive.
Consider `COc1ccc(C2CNC(=O)C2)cc1OC1CCCC1` (stereo not given), for which the Potency result in [1], in test [5], in test [6], in test [7], in [10] and in [9] was “inactive” throughout. For the same compound, in test [2], the activation was 0.812% (inactive). Further, the compound was classed as inactive in test [4].
On to `O=C1N(c2ccccc2)c2ccccc2C1(Cc1ccncc1)Cc1ccncc1`, for which the Potency entry in test [1], in test [3], in test [5], in test [6], in [7] and in test [9] was “inactive” each time. Moreover, in test [2], the activation was 1.31% (inactive). For the same compound, the viability change in [3] was 10.1%. The call in test [4] and in test [8] was inactive.
In the case of `O=C(C1CCCCC1)N1CC(=O)N2CCc3ccccc3C2C1` (stereo not given), the Potency result in [1], in test [5], in [6], in [7], in [10] and in [9] was “inactive” throughout. Further, the activation in test [2] is 0.312% (inactive). The outcome in [4] was inactive.
`CN1C(C(=O)Nc2ccccn2)=C(O)c2ccccc2S1(=O)=O`: the Potency result in test [1], in test [5], in [6], in [7], in [10] and in [9] was “inactive” throughout. For the same compound, the activation in test [2] was 0.812% (inactive). The result in test [4] and in test [8] was inactive.
With `COc1ccccc1OCC(O)CN1CCN(CC(=O)Nc2c(C)cccc2C)CC1` (stereo not given), the Potency result in [1], in [3], in test [5], in test [6], in [7] and in [9] was “inactive” in each case. Also, the activation in [2] is 0.375% (inactive). For the same compound, the viability change in [3] is -3.01%. Besides, the compound was classed as inactive in test [4].
On to `NCCS(=O)(=O)O`, for which the Potency entry in [1], in test [3], in test [5], in test [6], in test [7] and in test [10] was “inactive” each time. Further, the Potency result in test [9] is “inactive”. Moreover, the activation in test [2] was 1.12% (inactive). For the same compound, the viability change in [3] was -6.75%. Further, the call in [4] and in test [8] was inactive.
Take `CN(C)CCOC(c1ccccc1)c1ccccc1`: the Potency result in [1], in test [3], in test [5], in [6], in test [7] and in [10] was “inactive” throughout. For the same compound, the activation in test [2] is -3.31% (inactive). For the same compound, in test [3], the viability change was 2.71%. For the same compound, the call in test [4] and in [8] was inactive.
For `CCOC(=O)C(C)(C)Oc1ccc(Cl)cc1`, the Potency result in test [1], in test [3], in [5], in test [6], in test [7] and in test [9] was “inactive” throughout. For the same compound, in test [2], the activation was -8.94% (inactive). Also, in [3], the viability change is -5.48%. Also, the call in [4] and in [8] was inactive.
For the compound `CCc1cccc2c3c([nH]c12)C(CC)(CC(=O)O)OCC3` (stereo not given), the Potency result in [1], in test [3], in [5], in test [6], in test [7] and in [10] was “inactive” in each case. Besides, in test [9], the Potency entry was “inactive”. In test [3], the viability change was -5.62%. Besides, the compound was classed as inactive in test [4].
Take `NC(CO)C(=O)NNCc1ccc(O)c(O)c1O` (stereo not given): the Potency result in [1], in [5], in test [6], in test [7] and in test [9] was “inactive” in each case. In addition, the outcome in [4] was inactive.
As for `CN1CCC(=C2c3ccccc3CC(=O)c3sccc32)CC1`, the Potency entry in test [1], in test [3], in [5], in test [6], in test [7] and in test [9] was “inactive” throughout. Moreover, the viability change in test [3] is -3.17%. Also, the compound was called inactive in test [4] and in test [8].
`CC[N+](CC)(CC)CCOc1cccc(OCC[N+](CC)(CC)CC)c1OCC[N+](CC)(CC)CC`: the Potency result in test [1], in test [5], in [6] and in [7] was “inactive” each time. In addition, the compound was called inactive in test [4].
Turning to `Clc1ccc2c(c1)C(N1CCNCC1)=Nc1ccccc1O2`, the Potency entry in [1], in test [5], in [6], in test [7] and in test [9] was “inactive” throughout. The activation in test [2] was 4.19% (inactive). Besides, the call in [4] and in test [8] was inactive.
As for `Cc1cc(C(C)(C)C)cc(C)c1CC1=NCCN1`, the Potency entry in test [1], in test [3], in [5], in [6], in test [7] and in test [9] was “inactive” in each case. Besides, the viability change in test [3] stood at 1.17%. Also, the call in test [4] was inactive.
Consider `Cn1c(=O)c2c(ncn2C)n(C)c1=O`, for which the Potency entry in [1], in test [3], in [6], in test [7] and in test [9] was “inactive” throughout. In test [3], the viability change was -2.67%. The compound was classed as inactive in test [4].
For `CN(C)C(=O)C(CCN1CCC(O)(c2ccc(Cl)cc2)CC1)(c1ccccc1)c1ccccc1`, the Potency result in test [1], in test [5], in test [7], in [10] and in test [9] was “inactive” in each case. In [2], the activation was 17% (inactive). The outcome in test [4] was inactive.

For the origin of these results see PubChem BioAssay (NCATS).
